Luciferase inh – Firefly luciferase inhibition profiling of diverse chemical library using quantitative high-throughput screening | Luciferin 4-monooxygenase (Photinus pyralis), P08659 | purified P. pyralis luciferase, luminescence, biochemical | Potency, µM (series often up to 115 µM), most hits filed as inhibitors | 2.5% of 76,000 active | AID 1347043, 2019; further: nearly all actives have a fitted effect of over 65% in size
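Purified 10nM P. pyralis luciferase with 10uM D-luciferin and 10uM ATP in 50mM Tris acetate pH 7.5, 10mM Mg acetate, 0.01% Tween-20, 0.05% BSA. qHTS titration; luminescence read by CCD imager.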
NIH3T3 tox – Cytotoxic Profiling in NIH 3T3 Cell Line of Diverse Libraries Using Quantitative High-Throughput Screening. NIH 3T3 viability, CellTiter-Glo ATP luminescence, 48-72 h. Potency, µM (top dose mostly 96.7 µM), usual class: inhibitors. 4.3% of 94,000 active; further: nearly all actives have a fitted effect of over 55% in size
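Cells were seeded at 400 per well, treated with pin-transferred compound, and kept 48 or 72 hr at 37 °C before CellTiter-Glo addition and luminescence imaging of cellular ATP.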
HEK293 tox – Cytotoxic Profiling in HEK 293 Cell Line of Diverse Libraries Using Quantitative High-Throughput Screening. Potency, µM (top dose mostly 115 µM), hits mostly inhibitors. HEK 293 viability, ATP luminescence (CellTiter-Glo), 48-72 h. AID 1345083, 2018. 6.6% of 94,000 active; further: nearly all actives have a fitted effect of over 60% in size
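Read-out: CellTiter-Glo ATP luminescence. Cells: HEK 293, 250 cells/well. Exposure: 48 or 72 hr, 37 degree Celsius.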
NPR1 antag – Natriuretic polypeptide receptor (hNpr1) antagonism - Primary qHTS; Atrial natriuretic peptide receptor 1 (Homo sapiens), P16066; HEK293 hNpr1 GloSensor cGMP, ANP-stimulated luminescence; Potency, µM (titrated, usually from 46.3 µM), hits mostly inhibitors; 1.6% of 76,000 active; AID 1347048, 2019; calls by dose curve; further: nearly all actives have a fitted effect of over 60% in size
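Compound pre-incubated 30 min at room temperature on GloSensor-loaded HEK293 cells stably carrying hNpr1 and the pGS-40F cGMP biosensor. Stimulation uses hNppA at 0.1 nM final; luminescence is taken at baseline and 20 min post-agonist.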
GPT2 inh – Primary qHTS assay for inhibitors of Glutamate pyruvate transaminase 2 (GPT2). Potency, µM (titrated, usually from 57.7 µM), actives largely listed as inhibitors. Alanine aminotransferase 2 (Homo sapiens), Q8TD30. AID 1671188, 2021. 0.25% of 100,000 active. Recombinant GPT2, coupled pyruvate oxidase/HRP Amplex Red fluorescence; further: nearly all actives have a fitted effect of over 60% in size
Target sequence (Q8TD30 whole entry, looked up): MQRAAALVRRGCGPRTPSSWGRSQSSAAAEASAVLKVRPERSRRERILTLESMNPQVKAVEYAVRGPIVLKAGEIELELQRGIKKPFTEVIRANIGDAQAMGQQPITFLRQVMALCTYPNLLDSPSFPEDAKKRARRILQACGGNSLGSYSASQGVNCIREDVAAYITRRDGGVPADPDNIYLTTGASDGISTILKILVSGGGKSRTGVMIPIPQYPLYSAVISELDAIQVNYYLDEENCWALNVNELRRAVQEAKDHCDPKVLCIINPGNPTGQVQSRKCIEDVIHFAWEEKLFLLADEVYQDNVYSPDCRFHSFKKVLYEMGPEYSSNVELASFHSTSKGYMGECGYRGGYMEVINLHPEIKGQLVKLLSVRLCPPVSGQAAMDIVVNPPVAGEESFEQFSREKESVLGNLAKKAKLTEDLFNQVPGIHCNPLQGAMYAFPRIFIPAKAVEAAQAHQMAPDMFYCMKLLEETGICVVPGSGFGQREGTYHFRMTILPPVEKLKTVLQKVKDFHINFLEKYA
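Recombinant GPT2 (10ng/uL) with 250uM a-KG and 2mM L-alanine, 30 min at room temperature, in HEPES pH 7.5 buffer. Pyruvate detected by pyruvate oxidase/HRP/Amplex Red fluorescence after 30 min in the dark; AOA (50uM) as positive control.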
Each line names hits and unclear results; the compound was inactive in the other large screens. Most compounds without a hit are left out; they make up all but 10% or so of the library. Unless noted, the call rests on the fitted dose curve; in most records, active means well fitted curve in the direction sought with a large enough effect; inconclusive means small, poorly fitted or top-dose-only effect, or another doubt; inactive means no such curve, though single readings can be large; an effect the other way counts as inactive or inconclusive.

CSc1ccc(-c2noc(-c3ncn4c3COC(c3ccc(F)cc3)C4)n2)cc1 (centres undefined)	NIH3T3 tox 25.1µM, HEK293 tox 31.6µM
CNC(=O)c1cccc(-c2cnc(Nc3cccnc3)c3c2CCO3)c1	Luciferase inh 25.1µM, NIH3T3 tox inconclusive, HEK293 tox inconclusive
O=C(NCc1ccc(N2CCOCC2)cc1)c1cccc2c1CCN2C(=O)c1ccccc1	Luciferase inh 40µM
O=C(NCc1cccc(F)c1)C1CCCCN1Cc1ccc(-c2ccsc2)cc1 (centres undefined)	NIH3T3 tox 28.2µM, HEK293 tox 39.8µM (no result: Luciferase inh, NPR1 antag)
O=C(NCc1cccc(Cl)c1)C1CCN(C(=O)c2ncn3c2COC(c2ccccc2)C3)CC1 (centres undefined)	Luciferase inh 20µM
O=C1Nc2ccccc2C(=O)N2CC[C@H](NS(=O)(=O)c3cccs3)[C@@H]12	none
O=C(NCc1cccc(Cl)c1)c1nc2sccn2c1-c1ccc(C(F)(F)F)cc1	NIH3T3 tox inconclusive, HEK293 tox inconclusive (no result: Luciferase inh, NPR1 antag)
CC(C)(C)CN1CCOC[C@H]1c1ncc(-c2ccccc2)[nH]1	NIH3T3 tox inconclusive, HEK293 tox 79.4µM
CC1CCN(C(=O)CN2C(=O)NC(c3ccccc3)C3=C2COC3=O)CC1 (centres undefined)	none
C[C@@]1(O)CCN(C(=O)CCc2ccc(-c3cccs3)o2)C[C@@H]1O	none
COCCn1ccc2c(C3=CCOCC3)nc(-c3cccc(NC(C)=O)c3)cc21	NIH3T3 tox inconclusive, HEK293 tox inconclusive, GPT2 inh inconclusive
CC(=O)Nc1ccc(CN2C(=O)OC3(CCN(Cc4ccc(C(C)C)cc4)CC3)C2(C)c2ccccc2)cc1 (centres undefined)	NIH3T3 tox 35µM, HEK293 tox inconclusive
O=C(C1CC1)N1CCC2(CC1)CC(c1cccc(C(F)(F)F)c1)=NO2	NIH3T3 tox inconclusive, HEK293 tox 56.2µM (no result: Luciferase inh, NPR1 antag, GPT2 inh)
O=C1Nc2ccccc2O[C@H]2C[C@@H]1N(Cc1ccc(C(F)(F)F)cc1)C2	NIH3T3 tox inconclusive, HEK293 tox 71µM, NPR1 antag inconclusive, GPT2 inh inconclusive
Cc1ccc(C)c(-c2cc3c(=O)n(CCNC(=O)c4cccc(N(C)C)c4)ccn3n2)c1	NIH3T3 tox inconclusive, HEK293 tox inconclusive
COc1ccc(-c2cc(C(=O)NC3CC3)c3c(C4CCNC4)noc3n2)cc1 (centres undefined)	NIH3T3 tox inconclusive, HEK293 tox inconclusive (no result: Luciferase inh, NPR1 antag)
Cc1ccc([S+](=O)([O-])NC2CCCN(Cc3ccc(-c4cc(C)cc(C)c4)cc3)C2)cc1 (centres undefined)	NIH3T3 tox inconclusive, HEK293 tox 40µM (no result: Luciferase inh, NPR1 antag)
COc1ccc(OCC(O)CN2CCC(=O)N(Cc3ccccc3)Cc3cc4c(cc32)OCO4)cc1 (centres undefined)	NIH3T3 tox inconclusive, HEK293 tox 45µM (no result: Luciferase inh, NPR1 antag, GPT2 inh)
Cc1ccc(C2Cn3nnc(C(=O)N4CCC(C(=O)NCCC5=CCCCC5)CC4)c3CO2)cc1 (centres undefined)	Luciferase inh 10µM
C[S+](=O)([O-])c1ccc(-c2nnc3ccc(C(=O)NCc4ccc(F)c(F)c4)cn23)cc1	NIH3T3 tox inconclusive, HEK293 tox inconclusive (no result: Luciferase inh, NPR1 antag)
Cc1ccc(-c2cccc(CN3CCCC3C(=O)NC3CCC3)c2)cc1Cl (centres undefined)	NIH3T3 tox 39.8µM, HEK293 tox 28.2µM (no result: Luciferase inh, NPR1 antag, GPT2 inh)
O=C(NCc1ccccc1)c1noc(-c2ccc3c(c2)OCO3)n1	Luciferase inh 40µM, NIH3T3 tox inconclusive, HEK293 tox inconclusive
COc1cccc(CCC(=O)N2CCC(Cc3nc(-c4ccccc4)no3)CC2)c1	NIH3T3 tox inconclusive, HEK293 tox inconclusive, NPR1 antag inconclusive
CN1C[C@@H](NC(=O)c2ccc(C(C)(C)C)cc2)C[C@H]1c1nc(-c2ccncc2)no1	Luciferase inh inconclusive, NIH3T3 tox inconclusive, HEK293 tox 70.8µM
Cn1c(CN(CCN2CCCCC2)CC2CCCN(C3CCCC3)C2)nc2ccccc21 (centres undefined)	NIH3T3 tox inconclusive, HEK293 tox inconclusive
O=C1CC(c2ccccc2)N(C(=O)CNC(=O)c2nccc3ccccc23)CCCCCCN1 (centres undefined)	NIH3T3 tox inconclusive, HEK293 tox inconclusive
CC(C)C(=O)NC1CCN(c2ccc3nnc(-c4ccccc4)n3n2)CC1	none (no result: Luciferase inh, NPR1 antag, GPT2 inh)
CCn1ncc(NC(=O)Cn2ncc3cc(-c4cccc(C#N)c4)ccc32)n1	NIH3T3 tox inconclusive, HEK293 tox 25µM, NPR1 antag inconclusive
CN(C)C(=O)c1nc(C(C)(C)C)c2cnccn12	none (no result: Luciferase inh, NPR1 antag)
